Data as given in PubChem BioAssay (NCATS).
Inconclusive results are not listed. Activity calls are given as the source filed them. Calls come from the whole dose curve; as a rule, active = well fitted curve in the direction sought with a large enough effect; inconclusive = small, poorly fitted or top-dose-only effect, or another doubt; inactive = no such curve, though single readings can be large; an effect the other way counts as inactive or inconclusive.

What was measured:
[1] = qHTS of pediatric cancer cell lines to identify multiple opportunities for drug repurposing: Primary screen for NB1643 cells (AID 1347099);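 note: plate controls were DMSO neutral control for no effect and bortezomib positive control for full effect; nearly all actives have a fitted effect of over 50% in size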
Summary of the method: (§1)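 Cells seeded at 500-1,000 cells/well in growth media, rested 5 hours at 37 degrees C, 5% CO2, then dosed; MIPE compounds at 11-point (from 0.78 nM) and NPC at 8-point (from 0.59 nM) final concentrations. Viability by CellTiter-Glo luminescence after 48 hours.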

[2] = qHTS of pediatric cancer cell lines to identify multiple opportunities for drug repurposing: Primary screen for LAN-5 cells (AID 1347100);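 note: plate controls were DMSO neutral control for no effect and bortezomib positive control for full effect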
Summary of the method: (§2)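 Cells (500-1,000/well) in growth media were settled 5 h at 37 degrees C, then given compounds for 48 h. Viability was read as CellTiter-Glo luminescence. Primary runs used MIPE at 11 points (0.78 nM-46 µM) and NPC at 8 points (0.59 nM-46 µM); follow-ups used 11 points.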

[3] = qHTS of pediatric cancer cell lines to identify multiple opportunities for drug repurposing: Primary screen for BT-12 cells (AID 1347101);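 note: plate controls were DMSO for no effect and bortezomib positive control for full effect; nearly all actives have a fitted effect of over 25% in size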
Summary of the method: (§3)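 Cells (500-1,000/well) rested 5 h, then received compounds for 48 h; metabolically active cells were measured by CellTiter-Glo luminescence. Final concentrations spanned up to 46 µM (MIPE, 11-point) or 0.59 nM-46 µM (NPC, 8-point) in primary screens, 11-point in follow-ups.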

[4] = qHTS of pediatric cancer cell lines to identify multiple opportunities for drug repurposing: Primary screen for Rh18 cells (AID 1347102); note: % is set by controls: 0 for no effect and ±100 for the full control effect; nearly all actives have a fitted effect of over 65% in size
Summary of the method: as §2

[5] = qHTS of pediatric cancer cell lines to identify multiple opportunities for drug repurposing: Primary screen for OHS-50 cells (AID 1347103);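 note: plate controls were DMSO neutral control for no effect and bortezomib positive control for full effect; nearly all actives have a fitted effect of over 40% in size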
Summary of the method: as §3

[6] = qHTS of pediatric cancer cell lines to identify multiple opportunities for drug repurposing: Primary screen for RD cells (AID 1347104);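 note: plate controls were DMSO for no effect and bortezomib for full effect; nearly all actives have a fitted effect of over 55% in size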
Summary of the method: as §1

[7] = qHTS of pediatric cancer cell lines to identify multiple opportunities for drug repurposing: Primary screen for MG 63 (6-TG R) cells (AID 1347105); note: % is set by controls: 0 for no effect and ±100 for the full control effect; nearly all actives have a fitted effect of over 50% in size
Summary of the method: as §1

[8] = qHTS of pediatric cancer cell lines to identify multiple opportunities for drug repurposing: Primary screen for control Hh wild type fibroblast cells (AID 1347106);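 note: series mostly up to about 46 µM; % is set by controls: 0 for no effect and ±100 for the full control effect; a drop in luminescence marks cytotoxicity and a rise apparent proliferation; nearly all actives have a fitted effect of over 55% in size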
Summary of the method: as §2

[9] = qHTS of pediatric cancer cell lines to identify multiple opportunities for drug repurposing: Primary screen for Rh30 cells (AID 1347107); note: series mostly up to about 46 µM; % is set by controls: 0 for no effect and ±100 for the full control effect; nearly all actives have a fitted effect of over 75% in size
Summary of the method: as §2

[10] = qHTS of pediatric cancer cell lines to identify multiple opportunities for drug repurposing: Primary screen for Rh41 cells (AID 1347108);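 note: series mostly up to about 46 µM; luminescence drop marks cytotoxic hits; nearly all actives have a fitted effect of over 70% in size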
Summary of the method: as §1

O=C(O)CCc1nc2ccccc2[nH]1
inactive: Potency [1] | Potency [2] | Potency [3] | Potency [4] | Potency [5] | Potency [6] | Potency [7] | Potency [8] | Potency [9] | Potency [10]

CCCCCCCCCCCCCCCCO
inactive: Potency [1] | Potency [2] | Potency [3] | Potency [4] | Potency [5] | Potency [6] | Potency [7] | Potency [8] | Potency [9] | Potency [10]

Nc1ccc(C(=O)NCC(=O)O)cc1
inactive: Potency [1] | Potency [2] | Potency [3] | Potency [4] | Potency [5] | Potency [6] | Potency [7] | Potency [8] | Potency [9] | Potency [10]

N#CCC(=O)NN
inactive: Potency [1] | Potency [2] | Potency [3] | Potency [4] | Potency [5] | Potency [6] | Potency [7] | Potency [8] | Potency [9] | Potency [10]

CC(=O)O[C@H]1C[C@@H]2CC[C@@H]3[C@H](CC[C@@]4(C)[C@H]3C[C@H]([N+]3(C)CCCCC3)[C@@H]4OC(C)=O)[C@@]2(C)C[C@@H]1N1CCCCC1
inactive: Potency [1] | Potency [2] | Potency [3] | Potency [4] | Potency [5] | Potency [6] | Potency [7] | Potency [8] | Potency [9] | Potency [10]

FC1(F)C(F)(F)C(F)(F)C2(F)C(F)(F)C(F)(F)C(F)(F)C(F)(F)C2(F)C1(F)F (centres undefined)
inactive: Potency [1] | Potency [2] | Potency [3] | Potency [4] | Potency [5] | Potency [6] | Potency [7] | Potency [8] | Potency [9] | Potency [10]

COc1ccc(S(=O)(=O)N2c3ccc(Cl)cc3[C@@](O)(c3ccccc3Cl)[C@H]2C(=O)N2CCC[C@@H]2C(N)=O)cc1OC
inactive: Potency [1] | Potency [2] | Potency [3] | Potency [4] | Potency [5] | Potency [6] | Potency [7] | Potency [8] | Potency [9] | Potency [10]

COc1ccc(/C=N/NC(=O)c2ccncc2)cc1OC
inactive: Potency [1] | Potency [2] | Potency [3] | Potency [4] | Potency [5] | Potency [6] | Potency [7] | Potency [8] | Potency [9] | Potency [10]

COc1ccc(CCN(C)CCCN2CCc3cc(OC)c(OC)cc3CC2=O)cc1OC
inactive: Potency [1] | Potency [2] | Potency [3] | Potency [4] | Potency [5] | Potency [6] | Potency [7] | Potency [8] | Potency [9] | Potency [10]

NS(=O)(=O)Cc1noc2ccccc12
inactive: Potency [1] | Potency [2] | Potency [3] | Potency [4] | Potency [5] | Potency [6] | Potency [7] | Potency [8] | Potency [9] | Potency [10]

CCN[C@@H]1C[C@H](N)[C@@H](OC2OC(CN)=CCC2N)[C@H](O)[C@H]1O[C@H]1OC[C@](C)(O)[C@H](NC)[C@H]1O (some centres undefined)
inactive: activity change, negative = cytotoxic [1] 4.64% [at 0.597 µM] | activity change, negative = cytotoxic [2] -0.753% [at 0.597 µM] | activity change, negative = cytotoxic [3] 7.6% [at 0.745 µM] | activity change, negative = cytotoxic [4] 7.22% [at 0.597 µM] | activity change, negative = cytotoxic [5] 0.649% [at 0.73 µM] | activity change, negative = cytotoxic [6] -1.92% [at 0.597 µM] | activity change, negative = cytotoxic [7] -16.5% [at 0.597 µM] | activity change, negative = cytotoxic [8] 8.24% [at 0.597 µM] | activity change, negative = cytotoxic [9] 14.5% [at 0.597 µM] | activity change, negative = cytotoxic [10] 8.19% [at 0.597 µM]

CC(CNC1CCCCC1)OC(=O)c1ccccc1 (centres undefined)
inactive: Potency [1] | Potency [2] | Potency [3] | Potency [4] | Potency [5] | Potency [6] | Potency [7] | Potency [8] | Potency [9] | Potency [10]

O=C(O)Cc1csc(-c2ccc(Cl)cc2)n1
inactive: Potency [1] | Potency [2] | Potency [3] | Potency [4] | Potency [5] | Potency [6] | Potency [7] | Potency [8] | Potency [9] | Potency [10]

CCCCC(CC)COC(=O)c1ccc(N(C)C)cc1 (centres undefined)
inactive: Potency [1] | Potency [2] | Potency [3] | Potency [4] | Potency [5] | Potency [6] | Potency [7] | Potency [8] | Potency [9] | Potency [10]

COc1cc(C(=S)N2CCOCC2)ccc1O
inactive: Potency [1] | Potency [2] | Potency [3] | Potency [4] | Potency [5] | Potency [6] | Potency [7] | Potency [8] | Potency [9] | Potency [10]

CC(=O)N[C@@H](CCC(=O)O)C(=O)O
inactive: Potency [1] | Potency [2] | Potency [3] | Potency [4] | Potency [5] | Potency [6] | Potency [7] | Potency [8] | Potency [9] | Potency [10]

CC(C)Cc1ccc(CC(=O)O)cc1
inactive: Potency [1] | Potency [2] | Potency [3] | Potency [4] | Potency [5] | Potency [6] | Potency [7] | Potency [8] | Potency [9] | Potency [10]

O=S(c1cc(Cl)cc(Cl)c1O)c1cc(Cl)cc(Cl)c1O
inactive: Potency [1] | Potency [2] | Potency [3] | Potency [4] | Potency [5] | Potency [6] | Potency [7] | Potency [8] | Potency [9] | Potency [10]

CCc1ccc(C(=O)C(C)CN2CCCCC2)cc1 (centres undefined)
inactive: Potency [1] | Potency [2] | Potency [3] | Potency [4] | Potency [5] | Potency [6] | Potency [7] | Potency [8] | Potency [9] | Potency [10]

Cc1cc(-c2ccccc2)nnc1NCCN1CCOCC1
inactive: Potency [1] | Potency [2] | Potency [3] | Potency [4] | Potency [5] | Potency [6] | Potency [7] | Potency [8] | Potency [9]

COc1ccc(-c2cc(C(F)F)nn2-c2ccc(S(N)(=O)=O)cc2)cc1F
inactive: Potency [1] | Potency [2] | Potency [3] | Potency [4] | Potency [5] | Potency [6] | Potency [7] | Potency [8] | Potency [9] | Potency [10]

NS(=O)(=O)c1cc(C(=O)O)cc(N2CCCC2)c1Oc1ccccc1
inactive: Potency [1] | Potency [2] | Potency [3] | Potency [4] | Potency [5] | Potency [6] | Potency [7] | Potency [8] | Potency [9] | Potency [10]
